Screening results from PubChem.
FMDV inh – antivirals against foot and mouth disease virus; FMDV antiviral cell-based qHTS; Potency, µM (top dose mostly 57.9 µM), actives largely listed as inhibitors; 410,000 tested, 1.2% active; calls by dose curve; tested in HEK293T cells; further: read-out not given here; nearly all actives have a fitted effect of over 45% in size
Shiga inhibitor – blocks Shiga toxin action in Vero cells | 290,000 tested, 9.2% active | inhibition, % at 38.7 µM | Vero cells, Shiga toxin protein synthesis inhibition reporter; in the data active means inhibition mostly above about 28%, no sharp cut-off; inactive means mostly below about 43%
MARV entry inh – inhibitors of Marburg virus binding or cell entry. AID 540276. Marburg virus pseudotyped entry inhibition, cell reporter. 300,000 tested, 1.8% active. Potency, µM (top dose mostly 37.8 µM), most hits filed as inhibitors; calls by dose curve; tested in HEK293 cells
LASV entry inh – blocks Lassa virus binding to or entry into cells | Lassa virus pseudotype entry inhibition, cell reporter | Potency, µM (titrated, usually from 37.9 µM), actives largely listed as inhibitors | 300,000 tested, 1.2% active; calls by dose curve; tested in HEK293 cells; further: nearly all actives have a fitted effect of over 50% in size
CHX counter – counter-screen for Shiga toxin inhibitors: cycloheximide protein synthesis inhibition; 300,000 tested, 12% active; max response, %; cell reporter, cycloheximide protein synthesis inhibition counterscreen; in the data active means max response mostly above about 13%, no sharp cut-off; inactive means mostly below about 14%; further: read at 38.3 µM for the half of the compounds with a filed dose
HCV inhibitor – HCV inhibition; AID 651820; Potency, µM (top dose mostly 41.8 µM), most hits filed as inhibitors; Huh7.5.1 HCVcc-Cre infection, luciferase reporter, 44 h; 340,000 tested, 3.4% active; active means well fitted inhibition curve with a large enough effect; inconclusive means small, poorly fitted or top-dose-only effect, or another doubt; inactive means no such curve, though single readings can be large or run the other way
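Compounds are dispensed onto cells plated 4 h earlier at 1,000 per well, with HCVcc-Cre virus (about 0.5 moi) added next. Following 44 h of culture, luminescent signal is measured for 15 sec after 15 min with substrate at room temperature.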
A number is an active result; – = inactive; ? = inconclusive; · = not tested or not shown. The list is not random: actives were taken first. Their share in the collection is about 13%.

SMILES	FMDV inh	Shiga inhibitor	MARV entry inh	LASV entry inh	CHX counter	HCV inhibitor
CCCN1CCN(CCNC(=O)Nc2cc(Cl)c(OC)cc2OC)CC1	–	·	–	–	·	·
CCOc1nc(NCCO)nc(Nc2ccccc2F)n1	–	–	·	·	17	–
CCOc1cc(C2C(C(C)=O)=C(C)Nc3ncnn32)ccc1O (centres undefined)	–	–	·	·	–	–
CCOc1ccc(C(=O)NCC(=O)Nc2ccncc2)cc1OCC	–	·	·	·	·	–
COc1ccc(N(C)S(=O)(=O)c2cccc(C(=O)Nc3ccc(-n4cnnn4)cc3)c2)cc1	39.8µM	–	?	–	–	?
Cc1[nH]c2ccccc2c1/C=N/Nc1nncn1N	–	112	?	·	55	–
COC(=O)C1N2C(=O)[C@@H](NC(=O)COc3ccccc3)[C@H]2SC1(C)C (some centres undefined)	–	·	·	·	·	–
O=C(NC(=S)Nc1nc(-c2ccc([N+](=O)[O-])cc2)cs1)c1ccco1	–	51	–	–	18	–
O=C(NCC(c1cccnc1)N1CCOCC1)c1ccc2c(c1)OCO2 (centres undefined)	–	–	?	–	–	–
Cc1cc(C)n(CCC(=O)NCC2Cc3cc(Cl)cc(-c4cnccn4)c3O2)n1 (centres undefined)	–	·	·	·	·	·
CCOC(=O)c1c(-c2ccccc2)nc2ccc(C)cn12	–	123.0	–	–	45.0	?
CCOC(=O)C1CCCN(C(=O)/C=C/c2ccc(Cl)cc2)C1 (centres undefined)	–	–	–	?	–	–
Cc1cc(N)nc2nc(C(F)(F)F)nn12	–	–	–	–	–	–
Cc1cc(C(=O)CSc2ncn[nH]2)c(C)n1-c1cccc(S(=O)(=O)N2CCOCC2)c1	28µM	–	?	–	–	?
CC(=O)Nc1ccc(S(=O)(=O)N(C)CC(=O)NNc2c(F)c(F)cc(F)c2F)cc1	–	·	·	·	·	–
CCCCCN(C(=O)CCC(=O)OCc1ccccc1Cl)c1c(N)n(CCCC)c(=O)[nH]c1=O	–	–	?	–	–	·
CCN(CC)C(=O)c1nc[nH]c1C(=O)N1CCN(c2ccccc2)CC1	–	·	·	·	·	–
CN(Cc1ccc(Cl)s1)C(=O)CNC(=O)CNC(=O)c1ccc(Cl)cc1Cl	–	·	·	·	·	–
CSc1ccccc1C(=O)Nc1cc(C)ccc1C	–	–	·	·	–	–
CCOC(=O)c1ccc(NC(=O)CSc2nnc(CNC(=O)c3ccco3)o2)cc1	–	–	–	–	–	–
O=C(N/N=C/c1ccc2c(c1)OCO2)c1cc(-c2ccc(F)cc2)nc2ccccc12	–	92	?	0.58µM	50	–
Cc1ccc(N=Cc2ccc(N(C)C)cc2)cc1	–	–	–	–	–	–
COc1ccc(OCCN(C)C(=O)c2cccc(S(=O)(=O)N(C)c3ccccc3)c2)cc1	–	·	–	–	·	14.1µM
O=C(/C=C/c1ccco1)N1CCN(S(=O)(=O)/C=C/c2ccccc2)CC1	–	–	–	–	30	?
CCCn1c(/N=C/c2c[nH]c3ccccc23)nc2ccccc21	·	–	–	–	42	–
SMILES	FMDV inh	Shiga inhibitor	MARV entry inh	LASV entry inh	CHX counter	HCV inhibitor
O=C(CSc1ccc(F)cc1)Nc1ccccc1N1CCOCC1	–	–	·	·	–	–
O=C1c2ccccc2NC2(CCCC2)N1O	–	53	–	–	16	–
COC(=O)[C@]1(Cc2ccccc2)N[C@H](CN(C)C(=O)Nc2ccc(C(F)(F)F)cc2)[C@@H]2C(=O)N(Cc3ccccc3)C(=O)[C@@H]21	–	·	·	·	·	13µM
CS(=O)(=O)N1CCN(C(=S)NCc2ccc(Cl)cc2)CC1	–	–	–	–	–	–
COc1ccc(-c2c3c(nc4sc(C(=O)Nc5ccccc5F)c(N)c24)CC(C)(C)CC3=O)cc1	–	·	?	–	·	·
COc1cc(Cl)ccc1OCc1cc(C(=O)NCc2cc(C(C)C)no2)no1	–	53	–	–	67	–
O=C(Nc1nc2ccccc2s1)c1cc(-c2ccccc2)nn1-c1ccccc1	–	24	?	?	26	?
CCC(=O)c1ccc(OCC(=O)OCc2csc(CC(=O)Nc3ccccc3C)n2)cc1	–	·	·	·	·	·
c1ccc2[nH]c(-c3ccc4c(c3)OCO4)nc2c1	–	·	?	?	·	–
CN(CCOc1ccc(Cl)cc1)C(=O)c1ccc2c(=O)n3c(nc2c1)CCC3	–	·	–	–	·	–
COc1ccccc1Nc1c2c(nc3ccc(NC(=O)c4ccc(N(C)C)cc4)cc13)CCCC2	–	·	3.16µM	?	·	·
COC(=O)Nc1nnc(-c2ccccc2Cl)s1	–	65	–	?	26	–
Cc1ccc(S(=O)(=O)NC(=O)C2(C)CCN2C(=O)C2(c3ccc(Cl)cc3)CC2)nc1 (centres undefined)	–	·	·	·	·	·
COc1ccc(CNC(=O)CSc2nnc3c(n2)[nH]c2ccc(C)cc23)cc1	–	–	–	·	–	–
